Measurements from PubChem BioAssay AID1621 (Southern Research Specialized Biocontainment Screening …, 2009).
Among all 290,000 compounds or so, about 60 (0.02%) were called active. Roughly 1% stayed inconclusive and do not appear here. The rule behind the calls is not given here. The list is a sample of the results. Measured potencies and affinities stand elsewhere.

Assay: inhibition of WNV-induced cytopathic effect – cell-based, CPE readout (AID 1621)
Conditions: West Nile virus-infected cells, at 10 µM, active compounds read high

CPE inhibition, inactive:
Cc1ccc(-c2cc(C(=O)NCCCN3CCOCC3)c3ccccc3n2)cc1C 0.07%
CCOc1ccc(-c2cc(C(=O)NCCCN3CCCC3)c3ccccc3n2)cc1 11.7%
O=C(NCc1ccc(F)cc1)C1CCCN(S(=O)(=O)c2ccc(-n3cnnn3)cc2)C1 (stereo not given) 0.7%
CN(C)CCCN1c2ccccc2CCc2ccccc21 -0.69%
CN(C)CCCN1c2ccccc2CCc2ccc(Cl)cc21 -0.38%
COc1ccc(/C=C/C(=O)OCC(=O)NCc2ccco2)c(OC)c1 -0.46%
CCC(C)C(=O)N1CCCC(c2nc(-c3cccs3)no2)C1 (stereo not given) -0.34%
COc1ccccc1OCCn1cc(/C=N/NC(N)=S)c2ccccc21 -0.18%
Cc1cccc(-n2c(SCC(=O)O)nc3sc4c(c3c2=O)CCCC4)c1 0.2%
C[C@@H]1C[C@@H]2OC(=O)[C@]3(C)[C@H]2[C@@H](OC3(C)O)[C@]2(C)C(=O)C=C[C@H]12 (stereo not given in full) 1.25%
CCOC(=O)C1CCN(C(=S)Nc2cc(OC)c(OC)cc2C(=O)OC)CC1 0.82%
O=C(NCCCN1CCCC1)c1ccc2c(c1)N(Cc1ccccc1F)C(=O)c1ccccc1S2=O (stereo not given) -0.62%
Cc1ccccc1CN1C(=O)c2ccccc2S(=O)c2ccc(C(=O)NCCCN3CCOCC3)cc21 (stereo not given) -0.39%
Cc1ccc(-c2csc(N3CCN(c4cc5c(cc4Cl)nc(C)n5CCN4CCCCC4)CC3)n2)cc1 0.49%
O=[N+]([O-])c1ccc(C(O)CSC(=S)N2CCCCC2)cc1 (stereo not given) -0.96%
CCN1CCN(c2ccc(S(=O)(=O)N3CCCCC3)cc2NC(=O)Cc2c(F)cccc2Cl)CC1 0.49%
CCN1CCN(c2ccc(S(=O)(=O)N3CCCCC3)cc2NC(=O)Cc2ccc(OC)cc2)CC1 0.99%
COc1ccc(Cl)cc1C(=O)NCCCSc1ccccc1 -1.17%
COc1ccc(CNC(=O)CCN2C(=O)c3ccncc3C2=O)cc1OC 0.59%
COc1cc(-c2nc(C(=O)NC3CCCCC3)cc3c2[nH]c2ccccc23)cc(OC)c1OC 1.01%
N=c1c(C(=O)NCCN2CCOCC2)cc2c(=O)n3ccccc3nc2n1Cc1ccc(F)cc1 0%
Cc1cccn2c(=O)c3cc(C(=O)NCCN4CCOCC4)c(=N)n(CCN4CCOCC4)c3nc12 -0.04%
CN1C(=O)c2ccc(C(=O)NCc3ccco3)cc2C1=O 1.39%
c1ccc(Sc2ncnc3c2oc2ccccc23)nc1 1.08%
CC(/C=N/n1cnnc1)=C\c1ccccc1 -0.2%
ClC(/C=N/n1cnnc1)=C/c1ccccc1 2.95%
Cc1ccc2nc(Nc3ccccc3)c(C=O)c(=O)n2c1 -0.78%
CCN(CC)C(=O)Nc1c(C)n(C)n(-c2ccccc2)c1=O 0.37%
CCOC(=O)c1c(CN2CCOCC2)n(-c2ccccc2)c2cc(Br)c(O)cc12 1.59%
CCOC(=O)c1c(CN2CCN(C)CC2)n(-c2ccccc2)c2cc(Br)c(O)cc12 0.39%
COc1ccc(CCN(C)C(=O)c2cccc(S(=O)(=O)NCc3ccccc3)c2)cc1OC -1.05%
O=C1N[C@@H](Cc2ccccc2)C(=O)N2[C@@H]1C[C@@]1(Br)c3ccccc3N(S(=O)(=O)c3ccccc3)[C@@H]21 -0.59%
CC(C)c1cc(C(C)C)c(S(=O)(=O)N2c3ccccc3[C@@]3(Br)C[C@H]4C(=O)N[C@@H](Cc5ccccc5)C(=O)N4[C@@H]23)c(C(C)C)c1 2.08%
CCOC(=O)c1c(C)c(C(=O)NCc2cccs2)c(C)n1CC -0.75%
Fc1cccc(Cl)c1Cn1nnc2c(N3CCC4(CC3)OCCO4)ncnc21 0.17%
COc1cc2c(O)c3c(c(-c4ccc5c(c4)OCO5)c2cc1OC)C(=O)OC3 12.1%
COc1ccc(C(=O)Oc2ccc3c(c2)OCO3)cc1OC 0.51%
Cc1nn(Cc2ccccc2Cl)c2sc(C(=O)OC3CCCC3=O)cc12 (stereo not given) -0.34%
O=C(NCC(c1cccnc1)N1CCOCC1)NC1CCCCC1 (stereo not given) 0.45%
CCOC(=O)c1c(-c2ccc(F)cc2)csc1NC(=O)c1c(-c2ccccc2)noc1C -0.66%
COC(=O)c1c(-c2ccc(C)cc2)csc1NC(=O)c1c(-c2ccccc2)noc1C 0.29%
COCCCNC(=S)N1CCCN(c2nc3cc(C)ccc3cc2C#N)CC1 -0.77%
COc1cc(C(=O)N2CCCN(c3nc4cc(C)ccc4cc3C#N)CC2)cc(OC)c1OC 0.84%
COc1cc(-c2csc(NC3CCCCC3)n2)cc(OC)c1OC -0.66%
COc1ccc(/C=C2\SC(=S)N(NS(=O)(=O)c3ccc(C)cc3)C2=O)c(OC)c1 -0.03%
O=C(CN1CCOCC1)Nc1nc(-c2ccc(Cl)cc2)cs1 -0.54%
N=C1C(c2nc(-c3ccc(F)cc3)cs2)=C(O)CN1CCCN1CCOCC1 2.36%
CNc1nc2ccccc2n1CC(=O)c1ccccc1 -1.12%
Cc1cccc(NC(=O)CCN2CCOCC2)c1 0.1%
CCOC(=O)c1sc(=NC(=O)c2cccs2)n(C)c1C 0.29%
CCN(CCCNC(=O)c1cc2c(-c3cccc(OC)c3)nn(C)c2s1)Cc1ccccc1 11.5%
CCN(CC)CCNC(=O)c1cc2c(-c3cccc(OC)c3)nn(C)c2s1 10.3%
Cc1c(C(=O)c2ccc(Cl)c([N+](=O)[O-])c2)c2ccccn2c1CCC#N 0.29%
O=C(CN1C(=O)NC2(CCCCCC2)C1=O)Nc1ccc(S(=O)(=O)N2CCOCC2)cc1 0.5%
CSCCC(N=Cc1c(O)n(-c2ccc(F)cc2)c(=O)[nH]c1=O)C(=O)O (stereo not given) 0.06%
COc1ccc(-c2csc(N(CCCN(C)C)C(=O)c3ccccc3F)n2)cc1 -0.14%
COc1ccc(-c2csc(N(CCCN(C)C)C(=O)c3cccs3)n2)cc1 0.38%
Cc1ccc2nc(-c3ccc(NC(=O)CCN4C(=O)c5ccccc5C4=O)cc3)sc2c1 -0.32%
O=C(COc1ccc([N+](=O)[O-])cc1)N(Cc1ccccc1)Cc1ccccc1 -0.78%
COC(=O)c1c(NC(=O)C(C)C)sc2c1C(C(=O)OC)CC2 (stereo not given) 1.21%
COC(=O)c1c(NC(=O)C(C)(C)C)sc2c1C(C(=O)OC)CC2 (stereo not given) -0.06%
CC1=C(C(=O)N2CCCC(CCC(=O)NCc3ccccc3F)C2)OCCO1 (stereo not given) -0.63%
N=c1c2c(ncn1CCN1CCOCC1)Oc1ccc3ccccc3c1C2c1ccccc1 (stereo not given) 2.66%
COc1ccc(C2c3c(ncn(CCN4CCOCC4)c3=N)Oc3ccc4ccccc4c32)cc1OC (stereo not given) -1.66%
COc1ccc(C2c3ccc4ccccc4c3Oc3ncn(CCCO)c(=N)c32)cc1 (stereo not given) -1.98%
COc1ccc(C2c3ccc4ccccc4c3Oc3ncn(CCO)c(=N)c32)cc1OC (stereo not given) 57.3%
COc1ccc(C2c3c(ncn(CCCN4CCOCC4)c3=N)Oc3ccc4ccccc4c32)cc1OC (stereo not given) -1.6%
COc1ccc(C2c3ccc4ccccc4c3Oc3ncn(CCN4CCOCC4)c(=N)c32)cc1 (stereo not given) -0.91%
Cc1nc2nc(CCc3ccccc3)nn2c(C)c1Cl 0.45%
CN(Cc1ccon1)C(=O)CCc1nnc(Cc2ccc(-c3ccccc3)cc2)o1 -0.95%
Cc1cccc(-n2c(C)cc(C)c(C#N)c2=O)c1 0.53%
O=C(NNc1ccccc1[N+](=O)[O-])Nc1ccc(F)cc1F -0.58%
O=C(CCc1nc2ccccc2s1)OCc1ccccc1F -0.14%
O=c1c2c(-c3cccc([N+](=O)[O-])c3)ccnc2[nH]n1-c1ccccc1 0%
COCCn1c(N)c(N(Cc2ccccc2)C(=O)Cc2c(Cl)cccc2Cl)c(=O)[nH]c1=O -0.15%
Cc1ccc(-n2c(SCC(=O)Nc3ccc(N4CCOCC4)cc3)nc3ccccc3c2=O)cc1 12.4%
C=CCn1c(SCC(=O)Nc2ccc3c(c2)CCC3)nc2ccccc2c1=O -0.68%
CCCCn1c(SCC(=O)Nc2ccc3c(c2)CCC3)nc2ccccc2c1=O -0.76%
O=C(CSc1nc2ccccc2c(=O)n1-c1ccc(F)cc1)Nc1ccc(C(=O)O)cc1 0.03%
O=C(CSc1nc2ccccc2c(=O)n1-c1ccc(F)cc1)Nc1ccc(N2CCOCC2)cc1 -1.03%
COc1cccc(-n2c(SCC(=O)Nc3ccc4c(c3)CCC4)nc3ccccc3c2=O)c1 2.86%
O=C(Nc1ccccc1)C1CC(O)CN1S(=O)(=O)c1ccc([N+](=O)[O-])cc1 (stereo not given) 0.17%
Cc1ccc(-c2oc3ccccc3c(=O)c2OCC(=O)O)cc1 0.23%
COc1cc(NC(=O)COC(=O)CCc2cc(OC)c(OC)c(OC)c2)cc(OC)c1 1.02%
CCN(CC)CCCNC(=O)c1cc2c(=O)n(CC)c3ccccc3c2s1 1.54%
COCCNC(=O)c1cc2sc3ccccc3c2s1 -0.09%
CN(C)CCCNC(=O)c1ccccn1 0.08%
CCCCN(CC)CCNC(=O)c1cc2c(=O)n(CC)c3ccccc3c2s1 -1.08%
COCCN(CCOC)C(=O)c1cc2sc3ccccc3c2s1 -0.78%
CCN(CC)C(=O)c1cc2sc3ccccc3c2s1 -0.37%
